Source: PubChem BioAssay (NCI)
“And” between values parts separate entries of the source, which are not always exact repeats. Equal values may be shown once. This is part of a sample that, as a whole, favours compounds with a hit. Of some 79,000 tested, about 15% had one in any assay. A number with no mark means an inactive call. The source made the active and inactive calls. Cut-off read from the data, not from the text of the source: active = growth inhibition above about 70%; inactive = the rest.

Key:
[1] = NCI Yeast Anticancer Drug Screen. Data for the rad50 strain (AID 155);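 note: 0% = growth of vehicle-only cultures of the same strain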; conditions: S. cerevisiae rad50 strain growth inhibition, hits give high values; at 50.0 µM unless noted
Outline: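 Readout: growth inhibition relative to vehicle-treated cultures. Compound exposure was carried out in a genetically defined yeast strain deficient in DNA damage repair.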

[2] = NCI Yeast Anticancer Drug Screen. Data for the mec2-1 strain (AID 157); conditions: S. cerevisiae mec2-1 strain, hits give high values; at 50.0 µM unless noted
Outline: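 Compounds were applied to mec2-1 yeast cells. Their growth was then compared with that of vehicle-treated cultures to give growth inhibition.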

[3] = NCI Yeast Anticancer Drug Screen. Data for the sgs1 mgt1 strain (AID 161);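 note: 0% = growth of cultures given vehicle only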; conditions: S. cerevisiae sgs1 mgt1 strain, hits give high values; at 50.0 µM unless noted
Outline: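 Growth of a repair-deficient yeast mutant was monitored after compound treatment and expressed as inhibition relative to vehicle-treated cultures.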

[4] = NCI Yeast Anticancer Drug Screen. Data for the cln2 rad14 strain (AID 165);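 note: 0% = growth equal to vehicle treated cultures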; conditions: S. cerevisiae cln2 rad14 strain, hits give high values; at 50.0 µM unless noted
Outline: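 Strain: cln2 rad14 yeast, altered in cell cycle control and DNA damage repair. Read-out: growth inhibition vs vehicle.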

[5] = NCI Yeast Anticancer Drug Screen. Data for the bub3 strain (AID 167); conditions: S. cerevisiae bub3 mutant strain, hits give high values; at 50.0 µM unless noted
Outline: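 Readout: yeast growth inhibition, expressed relative to vehicle-only wells. The test organism is a mutant strain from a panel with lesions in DNA repair or checkpoint genes.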

[6] = NCI Yeast Anticancer Drug Screen. Data for the mlh1 rad18 strain (AID 175); conditions: S. cerevisiae mlh1 rad18 strain growth inhibition, hits give high values; at 50.0 µM unless noted
Outline: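 A repair-deficient yeast strain is exposed to test compound, and growth is scored relative to vehicle-treated controls.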

N#CCNC(=O)Cc1ccccc1
growth inhibition [1]: 10.2%
growth inhibition [2]: -10.2%
growth inhibition [3]: -10.2%
growth inhibition [4]: -12.4%
growth inhibition [5]: -30.3%
growth inhibition [6]: -4.7%

CN(C)c1ccc(/C=C2\C[N+](C)(C)C/C(=C\c3ccc(N(C)C)cc3)C2=O)cc1
growth inhibition [1]: 6.9%
growth inhibition [2]: 3.4%
growth inhibition [3]: 9.35%
growth inhibition [4]: -2.55%
growth inhibition [5]: -3.45%
growth inhibition [6]: 32.8%

CC1(C)N=C(C(N)=O)c2ncn(Cc3ccccc3)c2N1
growth inhibition [1]: -29%
growth inhibition [2]: -32.6%
growth inhibition [3]: -23.6%
growth inhibition [4]: 18.4%
growth inhibition [5]: -8.1%
growth inhibition [6]: -6.9%

Cc1cnc2ccccc2n1 (tested in a mixture with another compound)
growth inhibition [1]: -1.5%
growth inhibition [2]: 4.35%
growth inhibition [3]: -5.25%
growth inhibition [4]: 8%
growth inhibition [5]: -2.1%
growth inhibition [6]: 24.8%

COc1ccc2c(c1)[n+](=O)c(C(=O)C/C(=N\NC(=O)C[N+](C)(C)C)C(=O)Nc1cc(Cl)ccc1Cl)c(C)n2O
growth inhibition [1]: -27.9%
growth inhibition [2]: -12.7%
growth inhibition [3]: -43.6%
growth inhibition [4]: 9.3%
growth inhibition [5]: -23.1%
growth inhibition [6]: -23.4%

N#CCCC(C#N)(CCC#N)C(N)=O
growth inhibition [1]: 11.9%
growth inhibition [2]: -18%
growth inhibition [3]: -2.6%
growth inhibition [4]: -49.6%
growth inhibition [5]: 5.2%
growth inhibition [6]: 1.55%

O=c1[nH]c(-c2ccccc2)nc2nc3ccc([N+](=O)[O-])cc3[n+]([O-])c12
growth inhibition [1]: 19.9%
growth inhibition [2]: -2%
growth inhibition [3]: -1.75%
growth inhibition [4]: -7.55%
growth inhibition [5]: -1%
growth inhibition [6]: 7%

O=S(=O)(N/N=C1\CC2CCC1C2)c1ccccc1 (stereo unspecified)
growth inhibition [1]: -7.05%
growth inhibition [2]: -16.1%
growth inhibition [3]: -16.9%
growth inhibition [4]: 27.8%
growth inhibition [5]: 21.4%
growth inhibition [6]: 4.4%

O=NC1C(Br)C2CC1C1C(Br)C(Br)CC21 (stereo unspecified)
growth inhibition [1]: 4.45%
growth inhibition [2]: 5.95%
growth inhibition [3]: 13.3%
growth inhibition [4]: 0.15%
growth inhibition [5]: -1.2%
growth inhibition [6]: 6.7%

Nc1ncnc2c1nc(Cl)n2C1OC2COP(=O)(O)OC2C1O (stereo unspecified)
growth inhibition [1]: -15.9% and -13.3%
growth inhibition [2]: -8.05% and 3.45%
growth inhibition [3]: -20.7% and -0.55%
growth inhibition [4]: -9.25% and -40.8%
growth inhibition [5]: -27.1% and -41.8%
growth inhibition [6]: -13.8% and -10.6%

CC1Nc2ccccc2C1C (stereo unspecified)
growth inhibition [1]: -35.2%
growth inhibition [2]: -49%
growth inhibition [3]: -62.1%
growth inhibition [4]: 7.05%
growth inhibition [5]: -59.6%
growth inhibition [6]: -12.5%

O=C(/C=C\c1ccc(Cl)c(Cl)c1)c1ccc(Cl)cc1Cl
growth inhibition [1]: 36.1%
growth inhibition [2]: 9.35%
growth inhibition [3]: -4.6%
growth inhibition [4]: 1.65%
growth inhibition [5]: 22.1%
growth inhibition [6]: 0.7%

Nc1c(Cl)ccc2c(Cl)ccnc12
growth inhibition [1]: -1.15%
growth inhibition [2]: -9.55%
growth inhibition [3]: -7.2%
growth inhibition [4]: -21.1%
growth inhibition [5]: -9.55%
growth inhibition [6]: 7.55%

Cc1ccc([N+](=O)[O-])cc1NC(=O)N(Cc1ccccc1)Cc1ccccc1
growth inhibition [1]: 8.7%
growth inhibition [2]: 1.5%
growth inhibition [3]: 10.8%
growth inhibition [4]: 9.4%
growth inhibition [5]: 17.3%
growth inhibition [6]: -0.05%

CCN(CC)c1ccc2cc(C(=O)NCc3ccccc3)c(=N)oc2c1
growth inhibition [1]: 9.7%
growth inhibition [2]: 15.8%
growth inhibition [3]: -15.8%
growth inhibition [4]: 3.45%
growth inhibition [5]: -38%
growth inhibition [6]: 7.35%

COc1ccc(CCNS(=O)(=O)c2c(C)c(C)c(C)c(C)c2C)cc1OC
growth inhibition [1]: -2.2%
growth inhibition [2]: -20.6%
growth inhibition [3]: 5.1%
growth inhibition [4]: 21.1%
growth inhibition [5]: 21.2%
growth inhibition [6]: 6.8%

CCOC(=O)c1sc2c(c1OC(=O)c1ccc(OC)cc1)c(=O)n(-c1ccccc1)c(=S)n2-c1ccccc1
growth inhibition [1]: 39.5%
growth inhibition [2]: 9.65%
growth inhibition [3]: 23.4%
growth inhibition [4]: 17.5%
growth inhibition [5]: 31%
growth inhibition [6]: 38.4%

O=C1COC(=O)CO1
growth inhibition [1]: -15.6%
growth inhibition [2]: -18.9%
growth inhibition [3]: -5.7%
growth inhibition [4]: 34.2%
growth inhibition [5]: 8.55%
growth inhibition [6]: -10.7%

CCCCCC[P+](c1ccccc1)(c1ccccc1)c1ccccc1
growth inhibition [1]: 97.7% (active)
growth inhibition [2]: 98.4% (active)
growth inhibition [3]: 98% (active)
growth inhibition [4]: 95% (active)
growth inhibition [5]: 96.1% (active)
growth inhibition [6]: 97.8% (active)

CC(Br)C(=O)NC(CC(N)=O)C(=O)O (stereo unspecified)
growth inhibition [1]: 1.8% and -8.25%
growth inhibition [2]: -15.6% and -16.1%
growth inhibition [3]: -9.15%
growth inhibition [4]: 4.2%
growth inhibition [5]: -14.7%
growth inhibition [6]: 23% and -17.1%

CC1=C(C#N)C(=C(C#N)C#N)OC1(C)Cc1ccccc1 (stereo unspecified)
growth inhibition [1]: 8.25%
growth inhibition [2]: 6.35%
growth inhibition [3]: 24.6%
growth inhibition [4]: 8.55%
growth inhibition [5]: 2.85%
growth inhibition [6]: 33.1%

O=C(O)c1c(O)cc(=O)oc1-c1ccc(Cl)cc1
growth inhibition [1]: 10.8%
growth inhibition [2]: 0.9%
growth inhibition [3]: 3.75%
growth inhibition [4]: 4%
growth inhibition [5]: 10.4%
growth inhibition [6]: 4.75%

Cc1cc(=O)[nH]c2[nH]c(=O)ccc12
growth inhibition [1]: -11.4%
growth inhibition [2]: 0.05%
growth inhibition [3]: -1.5%
growth inhibition [4]: -6.35%
growth inhibition [5]: -2.2%
growth inhibition [6]: 2%

O=[N+]([O-])c1cccc(S/N=C/c2ccccc2O)c1
growth inhibition [1]: 98.8% (active)
growth inhibition [2]: 99.5% (active)
growth inhibition [3]: 99.2% (active)
growth inhibition [4]: 97.5% (active)
growth inhibition [5]: 99.2% (active)
growth inhibition [6]: 99% (active)

COc1ccc(C2S/C(=C\c3ccc(OC)cc3OC)C(=O)N2NC(=O)Cc2ccccc2)cc1 (stereo unspecified)
growth inhibition [1]: -4.3%
growth inhibition [2]: -50.6%
growth inhibition [3]: 2.4%
growth inhibition [4]: -59.6%
growth inhibition [5]: -14.1%
growth inhibition [6]: 5.05%

Cc1ccnc(NCCCNc2nccc(C)n2)n1
growth inhibition [1]: 22.6%
growth inhibition [2]: -1.4%
growth inhibition [3]: 14.1%
growth inhibition [4]: 36.8%
growth inhibition [5]: 5.2%
growth inhibition [6]: 22.3%

CC1CC(NC(=S)N(C)C)CC(C)(C)C1 (stereo unspecified)
growth inhibition [1]: 6.9%
growth inhibition [2]: 3.65%
growth inhibition [3]: 18.8%
growth inhibition [4]: -10.8%
growth inhibition [5]: 47.9%
growth inhibition [6]: 3.55%

O=c1[nH]c(=O)n(C2OC(CO)C(O)C2O)c2ccccc12 (stereo unspecified)
growth inhibition [1]: 8.3%
growth inhibition [2]: -6.4%
growth inhibition [3]: -8%
growth inhibition [4]: -2%
growth inhibition [5]: -5.45%
growth inhibition [6]: 3.8%

CC/C=N\N1C(N)=C(C#N)C(C#N)(C#N)C1CC (stereo unspecified)
growth inhibition [1]: 6.05%
growth inhibition [2]: 10.2%
growth inhibition [3]: -18.9%
growth inhibition [4]: 4.75%
growth inhibition [5]: -12.8%
growth inhibition [6]: -27.9%

Cc1ccc(C)c(N=Nc2c(C)nc(N)nc2C)c1
growth inhibition [1]: 1.8%
growth inhibition [2]: -10.2%
growth inhibition [3]: -9.45%
growth inhibition [4]: -34.2%
growth inhibition [5]: -22.1%
growth inhibition [6]: -3.05%

CCCCOC(=O)c1cccc(C)c1
growth inhibition [1]: -3%
growth inhibition [2]: 4.4%
growth inhibition [3]: -4.35%
growth inhibition [4]: -38.1%
growth inhibition [5]: 2.6%
growth inhibition [6]: -0.9%

Cc1cc(C)nc(NS(=O)(=O)c2ccc(NC(=O)c3cccc4c(Nc5ccc(S(=O)(=O)Nc6nc(C)cc(C)n6)cc5)c5ccc(Cl)cc5nc34)cc2)n1
growth inhibition [1]: 27.4%
growth inhibition [2]: 35.7%
growth inhibition [3]: 24.3%
growth inhibition [4]: 33%
growth inhibition [5]: 19.6%
growth inhibition [6]: 30.7%

Fc1ccccc1-c1nn2c(C34CC5CC(CC(C5)C3)C4)nnc2s1
growth inhibition [1]: 6.45%
growth inhibition [2]: -33.1%
growth inhibition [3]: -29.6%
growth inhibition [4]: -14.5%
growth inhibition [5]: -11.8%
growth inhibition [6]: -52%

O=C(Oc1ccc(O)cc1)N(c1cccc2ccccc12)c1cccc2ccccc12
growth inhibition [1]: 38%
growth inhibition [2]: 18.1%
growth inhibition [3]: 40.6%
growth inhibition [4]: 22.4%
growth inhibition [5]: 66%
growth inhibition [6]: 44.2%

Cc1[nH]c(=O)cc2c1[nH]c1ccccc12
growth inhibition [1]: -0.4%
growth inhibition [2]: -6.7%
growth inhibition [3]: -0.15%
growth inhibition [4]: -44.2%
growth inhibition [5]: 1.3%
growth inhibition [6]: -1.05%

CCOC(Cc1ccccc1)OCC
growth inhibition [1]: 20.9%
growth inhibition [2]: 19.9%
growth inhibition [3]: 18.4%
growth inhibition [4]: -0.7%
growth inhibition [5]: 10.9%
growth inhibition [6]: 12.7%
